{
  "source": "PubChem BioAssay AID2507",
  "about": "(National Center for Advancing Translational Sciences (NCATS), 2010)",
  "note": "Results filed as inconclusive are left out. Active and inactive are the calls of the source. Calls follow the shape of the dose curve; as a rule, active = well fitted inhibition curve with a large enough effect; inconclusive = small, poorly fitted or top-dose-only effect, or effect the other way; inactive = flat fitted curve, though single readings scatter.",
  "data": [
    {"assay": "Secondary Assay for General miRNAs Modulators and/or Inhibitors/Activators of miR-21: miR-30 Firefly Luciferase Assay", "settings": "HeLa miR-30 FLuc reporter, luminescence, 48 h; series mostly up to 38.3 µM; activity change, negative = inhibition: at the top concentration", "source_text": "MLSCN Grant: 1 R21 NS059478-01 Assay Provider: Qihong Huang, The Wistar Institute NCGC Assay Overview: MicroRNAs (miRNAs) are endogenously encoded small (~20-25 nucleotides), nonprotein-coding RNAs that are involved in post-transcriptional repression of target messenger RNAs (mRNAs) (Le and Hannon, 2004). Estimated to be involved in the regulation of 30% of all protein-coding mRNAs (Filipowicz et al., 2008), miRNAs play a significant role in many biological processes including cellular differentiation and tissue development (Ghildiyal and Zamore, 2009). […] Compounds active in the miR-21 FLuc assay were clustered using Leadscope and active chemical series were prioritized based on chemical properties, potential for medicinal chemistry optimization, and SAR. Within each chemical series, representative compounds were re-acquired to test for activity in a secondary assay based on the quality of their CRC, efficacy, and potency. The secondary assay to determine if compounds active in the miR-21 FLuc assay were potentially specific for miR-21 and were not general modulators of the miRNA pathway was another cell-based FLuc reporter gene assay, this time targeting miR-30. Compounds found active in both the miR-21 FLuc and miR-30 FLuc assays are not considered miR-21 specific compounds, and may be general miRNA modulators.\nNCGC Assay Protocol Summary: Reagents: HeLa cells stably expressing firefly luciferase (FLuc) under the control of a CMV promoter (upstream) and a miR-30 binding sequence directly downstream of the gene. These cells also stably express miR-30. Control compounds used were compound C3 (provided by collaborator), N6-phenyladenosine (MP Biomedicals, 0215379625), and DMSO. Assay Summary: 6uL of HeLa miR-30-FLuc cells in assay buffer (DMEM, Invitrogen #21063-029; 10% FBS, HyClone #SH30071.03) were dispensed at 1000cells/well (1.7 x 10^5 cells/mL) into Greiner solid-white TC-treated 1536-well plates using a Multidrop Combi (Thermo Fisher Scientific). Plates were incubated for one hour at 37 degree Celsius, 95% humidity, 5% CO2. These assay plates were then treated with 23nL of compound or DMSO using a Kalypsys pin tool, which allows for delivery of a 24-point titration of each compound to the assay plate, with a final compound concentration ranging from approximately 40uM to 5pM. Assay plates were then incubated for 48 hours. After incubation, plates were allowed to come to RT for one hour prior to delivery of 3uL of 3X luciferase detection reagent. After a 15 minute incubation to allow for cell lysis, luciferase activity was measured using a ViewLux CCD imager (PerkinElmer), with an average exposure time of 2-12 seconds. Keywords: NIH Roadmap, MLPCN, MLSMR, qHTS, miR-21, miR-30, microRNA, firefly luciferase, FLuc.", "values": [
      {"smiles": "Clc1ccc(-n2ncc3c(NCc4ccccn4)ncnc32)cc1", "Potency": "12.6 µM (active)"},
      {"smiles": "Cc1cccc(-c2nnc(SCC(=O)Nc3ccc(C)c(C)c3)o2)c1", "Potency": "3.18 µM (active)"},
      {"smiles": "O=C(Nc1nnc(S(=O)(=O)N2CCCC2)s1)c1ccc(F)cc1", "activity change, negative = inhibition": "-22.3% (inactive)"},
      {"smiles": "Cc1cc(C)cc(NC(=O)CSc2nnc(-c3ccccc3C)o2)c1", "Potency": "11.3 µM (active)"},
      {"smiles": "Cc1ccc(-c2nsc(SCC(=O)Nc3ccc4c(c3)OCO4)n2)cc1", "Potency": "11.3 µM (active)"},
      {"smiles": "CC(C)(C)c1ccc(NC(=O)CSc2nnc(-c3n[nH]c4ccccc34)o2)cc1", "Potency": "11.3 µM (active)"},
      {"smiles": "CC(C)COc1ccc(C(=O)Nc2cc(-c3ccccc3)no2)cc1", "Potency": "2.25 µM (active)"},
      {"smiles": "O=C(CSc1nnc(-c2ccccn2)o1)Nc1cccc(Cl)c1", "Potency": "1.13 µM (active)"},
      {"smiles": "Cc1cc(SCC(=O)Nc2nsc(-c3ccc(C(C)(C)C)cc3)n2)nc2ccccc12", "Potency": "2 µM (active)"},
      {"smiles": "COc1cccc(NC(=O)CSc2nnc(-c3cccs3)o2)c1", "Potency": "5.65 µM (active)"},
      {"smiles": "COc1ccc(-c2nc(SCc3ccccc3)n(S(C)(=O)=O)n2)cc1", "Potency": "11.3 µM (active)"},
      {"smiles": "O=C(CSc1nnc(-c2ccc(C(F)(F)F)cn2)o1)Nc1cccc(Cl)c1", "Potency": "2.83 µM (active)"},
      {"smiles": "CCc1ccc(-n2nnc(-c3nc(-c4cccs4)no3)c2N)cc1", "Potency": "1.42 µM (active)"},
      {"smiles": "Cc1c(-c2nc(-c3ccc(C(F)(F)F)cc3)no2)n(C)oc1=O", "Potency": "0.503 µM (active)"},
      {"smiles": "COc1ccccc1NC(=O)C/C(C)=N/NC(=O)c1ccccn1", "activity change, negative = inhibition": "-7.18% (inactive)"},
      {"smiles": "CCS(=O)(=O)n1nc(-c2ccccc2)nc1NCc1ccco1", "activity change, negative = inhibition": "-29.2% (inactive)"},
      {"smiles": "c1ccc(CSc2nnc3ccc(-c4cccs4)nn23)nc1", "Potency": "11.3 µM (active)"},
      {"smiles": "COc1ccc(-c2nnc(SCC(=O)Nc3cccc(F)c3)s2)cc1", "Potency": "8.95 µM (active)"},
      {"smiles": "Cc1cccc(-c2nsc(SCC(=O)Nc3ccc4c(c3)OCO4)n2)c1", "Potency": "22.5 µM (active)"},
      {"smiles": "O=S(=O)(c1ccc(F)cc1)n1ccc(-c2cnc(-c3ccccc3)s2)n1", "Potency": "6.34 µM (active)"},
      {"smiles": "Cn1c(=O)[nH]c2cc(-c3noc(-c4ccc(F)cc4)n3)ccc21", "Potency": "2.52 µM (active)"},
      {"smiles": "Cc1nnc(SCc2nc(N)nc(Nc3ccccc3)n2)s1", "Potency": "22.5 µM (active)"},
      {"smiles": "CC(=O)Nc1nc2c(C)cc(NC(=O)C3CCCCC3)cc2s1", "Potency": "1.26 µM (active)"},
      {"smiles": "Cc1cc(C)cc(NC(=O)CSc2nnc(CNC(=O)c3ccco3)o2)c1", "activity change, negative = inhibition": "4.57% (inactive)"},
      {"smiles": "Nc1c(-c2nc(-c3cccs3)no2)nnn1-c1cccc(F)c1", "Potency": "0.283 µM (active)"},
      {"smiles": "COc1ccc(CNc2nc(-c3ccco3)nn2C(=O)CC(C)C)cc1", "Potency": "11.3 µM (active)"},
      {"smiles": "COc1cccc(-n2nnc(-c3nc(-c4cccs4)no3)c2N)c1", "Potency": "0.634 µM (active)"},
      {"smiles": "COc1ccc(C(=O)Nc2nnc(C(C)C)s2)cc1OC", "Potency": "7.98 µM (active)"},
      {"smiles": "Cc1ccc(-c2nc(NCc3ccco3)n(S(C)(=O)=O)n2)cc1", "Potency": "11.3 µM (active)"},
      {"smiles": "CCCn1c(=O)c2sccc2n2c(CCCC(=O)Nc3ccc(Oc4ccc(Cl)cc4)cc3)nnc12", "activity change, negative = inhibition": "19.4% (inactive)"},
      {"smiles": "CCC(=O)n1nc(-c2cccnc2)nc1NCc1ccc(F)cc1", "activity change, negative = inhibition": "29.6% (inactive)"},
      {"smiles": "Cc1ccc(CNc2nc3nc(C)c(Cl)c(C)n3n2)cc1", "Potency": "6.34 µM (active)"},
      {"smiles": "CCc1nonc1NC(=O)c1oc2cc(C)c(C)cc2c1C", "Potency": "3.18 µM (active)"},
      {"smiles": "COc1ccc(NC(=O)c2ncn(-c3ccccc3)n2)cc1Cl", "Potency": "14.2 µM (active)"},
      {"smiles": "Cc1cc(C)c2c(N)c(C(=O)Nc3ccccc3F)sc2n1", "Potency": "1.79 µM (active)"},
      {"smiles": "Cc1ccccc1Nc1nc(N)nc(CN(C)c2ccccc2)n1", "Potency": "12.6 µM (active)"},
      {"smiles": "COc1ccccc1NC(=O)CSc1nnc(-c2ccccn2)o1", "Potency": "5.04 µM (active)"},
      {"smiles": "Cc1ccc(NC(=O)Cn2nnc(-c3nc(-c4ccc(Cl)cc4)no3)c2N)cc1C", "activity change, negative = inhibition": "-16.2% (inactive)"},
      {"smiles": "CC(=O)c1cnc2nc(SCc3ccccc3)nn2c1C", "Potency": "12.6 µM (active)"},
      {"smiles": "COc1ccccc1C(=O)n1nc(-c2ccco2)nc1NCc1ccc(Cl)cc1", "Potency": "7.98 µM (active)"}
    ]}
  ]
}
